As a reminder, the Inhibition is the relative decrease from the control value, in per cent.

Measured potencies and affinities stand elsewhere.

The test system of the first assay is Staphylococcus aureus. The note with it: Concentration 20 uM; ASSAY_TEST Inhibition of Bacterial Growth; detection method Absorption (OD600); MEDIA CAMHB; plate type 384well; NBS; CORNING #3640; time 18 hr.
With `CC(C(=O)Nc1ccc2oc(-c3ccncc3)nc2c1)c1ccccc1` (stereo not given), the Inhibition is listed as 33.61%.
For `COC(=O)c1c(NC(=O)c2cc3ccccc3oc2=O)sc2c1CCN(Cc1ccccc1)C2`, the Inhibition was found to be 19.04%.
As to `CC(C)(C)c1ccc(N[C@@H]2CCCC[C@H]2NC(=O)c2ccco2)cc1`, the Inhibition is listed as 7.06%.
As for `CCOc1ccc2cc(-c3nn(C(C)(C)C)c(N)c3C(N)=O)cnc2c1.Cl`, the Inhibition came to 14.66%.
Still for that read-out and setting: the result for `CCc1nc2ccc(Cl)cn2c1C(=O)NCc1ccc(N2CCC(c3ccc(OC(F)(F)F)cc3)CC2)cc1` [TELACEBEC] reads 17.2%.
As to `CNC(=O)CNc1nc(-c2ccccn2)nc2scc(-c3ccccc3)c12`, the Inhibition turned out to be 11.27%.
Consider `Cc1ccc(S(=O)(=O)n2cc(-c3ccnc(N)c3)c3cc(Br)cnc32)cc1`, for which the Inhibition stood at 9.7%.
Regarding `Cc1ccccc1C(=O)N1N=C(Nc2ccccc2)SC1(C)C`, the Inhibition worked out at 8.67%.
In the case of `O=C(C1CCN(c2cc(-n3cccc3)ncn2)CC1)N1CCc2ccccc2C1`, the Inhibition is 7.19%.
The same measure, in the same setting: in the case of `CCc1cc(=O)n(C)c(SC(C)C(=O)Nc2ccc(F)cc2)n1` (stereo not given) it was 4.54%; in that of `CN1CCN(c2nccc3[nH]c(-c4cccc(F)c4)cc23)CC1`, 12.79%.
As for `CC(C)(C)c1cnc(NC(=O)c2ccccc2O)s1`, the Inhibition came out at 23.8%.
On to `CC1CS(=O)(=O)CCN1/N=C/c1ccc([N+](=O)[O-])o1` (stereo not given) [NIFURTIMOX], for which the Inhibition was determined as 33.42%.
Still for that read-out and setting: the result for `COc1cccc(OCC(=O)c2ccc(Br)cc2)c1` reads -13.25%; that for `CC(C)(C)CN1C(=O)C(c2ccccc2)(c2ccccc2)N=C1N`, 17.09%; that for `O=C(c1cc2ccccc2o1)N1CCN(Cc2ccc3c(c2)OCO3)CC1`, 8.69%.
For the molecule `COc1ccc(Oc2ccc([C@@H](C)N(C)c3ncc4c(N)nc(N)nc4n3)cc2)cc1`, the Inhibition came out at 53.21%.
With `O=C(Nc1nnc(S)s1)c1cc(Br)ccc1Cl`, the Inhibition is listed as 0.16%.
For the molecule `N#Cc1nc(-c2ccccc2)oc1S(=O)(=O)c1ccc(Cl)cc1`, the Inhibition is listed as 8.62%.
Consider `COC(=O)c1ccc(F)cc1NS(=O)(=O)c1cccc(-c2cnn(Cc3ccccc3)c2)c1`, for which the Inhibition is 11.02%.
For the molecule `COc1ccc(-c2cnc3ccc(N4CCCC4)nn23)cc1OC`, the Inhibition came to 12.67%.
Same read-out and setting: the result for `CCC(NC(=O)c1ccccc1NC(=O)c1ccc(C)cc1)C(=O)OC` (stereo not given) reads 17.84%.
For `COc1ccc(N(CCc2cccc(C)n2)C(=O)C2CCCCC2)cc1`, the Inhibition turned out to be 4%.
Still for that read-out and setting: the result for `CCc1ccc([C@@H]2C[C@H](C(F)(F)F)n3ncc(C(=O)NCc4ccc(OC)cc4)c3N2)cc1` reads 5.55%.
Still for that read-out and setting: the result for `COc1cc(NC(=O)Cc2nn(C)c(=O)c3ccccc23)ccc1Cl` reads 23.8%; that for `CC(=O)Nc1ccc(NC(=O)c2cc(-c3cc(Cl)ccc3O)n[nH]2)cc1`, 5.62%; that for `Nc1nccc2ccc(-c3ccc4nccn4c3)cc12`, 24.43%.
Regarding `COc1ccc(OC(C)C(=O)Nc2ccc(Cl)cc2C)cc1` (stereo not given), the Inhibition was 11.95%.
Same read-out and setting: in the case of `CCc1ccccc1-n1c(C)cn2c3c(=O)n(C(C(=O)OC)C(C)C)c(=O)n(C)c3nc12` (stereo not given) it was 5.27%; in that of `O=C(CCC1CCCCC1)Nc1cccc(-c2nnc(-c3ccco3)o2)c1`, 8.68%; in that of `c1coc(CNc2nc(N3CCCCC3)nc3ccccc23)c1`, 13.52%.
Take `c1ccc(Oc2ccc(-c3cc(C4CCOCC4)[nH]n3)cc2)cc1`: the Inhibition is 24.63%.
Consider `O=C(NCCc1ccn(-c2ccccc2)n1)C1CCCCC1`, for which the Inhibition is listed as 6.55%.
As for `CN1CCN(c2cc(-c3ccc(F)cc3)nc(-c3ccncc3)n2)CC1`, the Inhibition turned out to be 17.93%.
Consider `Cc1cccc(Cn2ccc(NC(=O)c3ccc4c(c3)OCO4)n2)c1`, for which the Inhibition is 18.14%.

The next assay deals with Escherichia coli. The note with it: Concentration 20 uM; ASSAY_TEST Inhibition of Bacterial Growth; detection method Absorption (OD600); MEDIA CAMHB; plate type 384well; NBS; CORNING #3640; time 18 hr.
Consider `CC(C(=O)Nc1ccc2oc(-c3ccncc3)nc2c1)c1ccccc1` (stereo not given), for which the Inhibition is listed as 6.76%.
For `COC(=O)c1c(NC(=O)c2cc3ccccc3oc2=O)sc2c1CCN(Cc1ccccc1)C2`, the Inhibition came to 12.69%.
Regarding `CC(C)(C)c1ccc(N[C@@H]2CCCC[C@H]2NC(=O)c2ccco2)cc1`, the Inhibition is recorded as 10.16%.
For the molecule `CCOc1ccc2cc(-c3nn(C(C)(C)C)c(N)c3C(N)=O)cnc2c1.Cl`, the Inhibition was determined as 7.93%.
With `CCc1nc2ccc(Cl)cn2c1C(=O)NCc1ccc(N2CCC(c3ccc(OC(F)(F)F)cc3)CC2)cc1` [TELACEBEC], the Inhibition was determined as 13.17%.
Regarding `CNC(=O)CNc1nc(-c2ccccn2)nc2scc(-c3ccccc3)c12`, the Inhibition is given as 6.67%.
The same measure, in the same setting: the result for `Cc1ccc(S(=O)(=O)n2cc(-c3ccnc(N)c3)c3cc(Br)cnc32)cc1` reads -3.65%.
As for `Cc1ccccc1C(=O)N1N=C(Nc2ccccc2)SC1(C)C`, the Inhibition is 8.51%.
Take `O=C(C1CCN(c2cc(-n3cccc3)ncn2)CC1)N1CCc2ccccc2C1`: the Inhibition is 12.02%.
In the case of `CCc1cc(=O)n(C)c(SC(C)C(=O)Nc2ccc(F)cc2)n1` (stereo not given), the Inhibition is recorded as 4.12%.
With `CN1CCN(c2nccc3[nH]c(-c4cccc(F)c4)cc23)CC1`, the Inhibition is listed as 3.68%.
`CC(C)(C)c1cnc(NC(=O)c2ccccc2O)s1`: the Inhibition was determined as 4.86%.
Regarding `CC1CS(=O)(=O)CCN1/N=C/c1ccc([N+](=O)[O-])o1` (stereo not given) [NIFURTIMOX], the Inhibition is on record as 6%.
Take `COc1cccc(OCC(=O)c2ccc(Br)cc2)c1`: the Inhibition is -7.45%.
As to `CC(C)(C)CN1C(=O)C(c2ccccc2)(c2ccccc2)N=C1N`, the Inhibition is reported as 4.18%.
For the molecule `O=C(c1cc2ccccc2o1)N1CCN(Cc2ccc3c(c2)OCO3)CC1`, the Inhibition worked out at 11.22%.
The same measure, in the same setting: in the case of `COc1ccc(Oc2ccc([C@@H](C)N(C)c3ncc4c(N)nc(N)nc4n3)cc2)cc1` it was 13.92%; in that of `O=C(Nc1nnc(S)s1)c1cc(Br)ccc1Cl`, 4.27%.
Take `N#Cc1nc(-c2ccccc2)oc1S(=O)(=O)c1ccc(Cl)cc1`: the Inhibition worked out at 6.48%.
Still for that read-out and setting: in the case of `COC(=O)c1ccc(F)cc1NS(=O)(=O)c1cccc(-c2cnn(Cc3ccccc3)c2)c1` it was 13.23%.
As for `COc1ccc(-c2cnc3ccc(N4CCCC4)nn23)cc1OC`, the Inhibition is 7.3%.
On the same count and under the same terms, in the case of `CCC(NC(=O)c1ccccc1NC(=O)c1ccc(C)cc1)C(=O)OC` (stereo not given) it was 3.87%; in that of `COc1ccc(N(CCc2cccc(C)n2)C(=O)C2CCCCC2)cc1`, 3.67%; in that of `CCc1ccc([C@@H]2C[C@H](C(F)(F)F)n3ncc(C(=O)NCc4ccc(OC)cc4)c3N2)cc1`, -1.62%.
`COc1cc(NC(=O)Cc2nn(C)c(=O)c3ccccc23)ccc1Cl`: the Inhibition turned out to be 11.61%.
Take `CC(=O)Nc1ccc(NC(=O)c2cc(-c3cc(Cl)ccc3O)n[nH]2)cc1`: the Inhibition worked out at 10.03%.
Take `Nc1nccc2ccc(-c3ccc4nccn4c3)cc12`: the Inhibition is recorded as 1.05%.
For `COc1ccc(OC(C)C(=O)Nc2ccc(Cl)cc2C)cc1` (stereo not given), the Inhibition is given as 5.14%.
With `CCc1ccccc1-n1c(C)cn2c3c(=O)n(C(C(=O)OC)C(C)C)c(=O)n(C)c3nc12` (stereo not given), the Inhibition was found to be 7.91%.
Still for that read-out and setting: in the case of `O=C(CCC1CCCCC1)Nc1cccc(-c2nnc(-c3ccco3)o2)c1` it was 8.91%; in that of `c1coc(CNc2nc(N3CCCCC3)nc3ccccc23)c1`, 5.17%; in that of `c1ccc(Oc2ccc(-c3cc(C4CCOCC4)[nH]n3)cc2)cc1`, 11.25%.
For the molecule `O=C(NCCc1ccn(-c2ccccc2)n1)C1CCCCC1`, the Inhibition is listed as 2.39%.
Regarding `CN1CCN(c2cc(-c3ccc(F)cc3)nc(-c3ccncc3)n2)CC1`, the Inhibition is -5.05%.
For the molecule `Cc1cccc(Cn2ccc(NC(=O)c3ccc4c(c3)OCO4)n2)c1`, the Inhibition came out at 6.79%.

(Values after ChEMBL document CHEMBL4513149, “CO-ADD screening of MMV (CH) - MMV compounds” (2021).)
